# Results: the supplement of paper PMC11634586
# Counter-ions that a name gives are not always drawn. Unmarked numbers belong to inactive results.
# System: NCI-H1688
# Assay: inhibition of cell viability relative to untreated control (fraction); higher = stronger growth inhibition, active = 0.5 or more
# Details: 30 µM; 24 h
# Summary of the method: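 Compounds from a natural compound library (TargetMol) were tested at 30 µM on NCI-H1688 small cell lung cancer cells for 24 h at 37°C under 5% CO2. Cell Counting Kit-8 absorbance at 450 nm, read in triplicate, gave the viability. The values express inhibition of cell viability as a fraction relative to untreated cells.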
row,Structure (SMILES),inhibition of cell viability
1,NC(=O)CC[C@H](N)C(=O)O [L-Glutamine],-0.0181
2,CC(C)[C@@H]1CC[C@@H](C)C[C@H]1O [L-Menthol],0.178
3,O=C(/C=C/c1ccc(O)cc1)c1ccc(O)cc1O [Isoliquiritigenin],0.485
4,OCCc1ccc(O)cc1 [Tyrosol],0.0116
5,"COc1cc(O)cc(OC)c1OC [3,4,5-Trimethoxyphenol]",0.0652
6,Cc1ncc(CO)c(CO)c1O [Pyridoxine hydrochloride],0.171
7,C=C1C(=O)O[C@@H]2C[C@@]3(C)CCCC(=C)[C@@H]3C[C@H]12 [Isoalantolactone],0.867 (active)
8,OC[C@H]1O[C@@H]2O[C@H]3[C@H](O)[C@@H](O)[C@@H](O[C@H]4[C@H](O)[C@@H](O)[C@@H](O[C@H]5[C@H](O)[C@@H](O)[C@@H](O[C@H]6[C@H](O)[C@@H](O)[C@@H](O[C@H]7[C@H](O)[C@@H](O)[C@@H](O[C@H]8[C@H](O)[C@@H](O)[C@@H](O[C@H]1[C@H](O)[C@H]2O)O[C@@H]8CO)O[C@@H]7CO)O[C@@H]6CO)O[C@@H]5CO)O[C@@H]4CO)O[C@@H]3CO [Beta-Cyclodextrin],0.0604
9,Oc1ccc(CC2NCCc3cc(O)c(O)cc32)cc1 (stereo not drawn) [Demethyl],0.182
10,CCCCCCCCCCCCCCCC(=O)O [Palmitic acid],0.0796
11,CC(C)[C@@H](C)/C=C/[C@@H](C)[C@H]1CC[C@H]2C3=CC=C4C[C@@H](O)CC[C@]4(C)[C@H]3CC[C@]12C [Ergosterol],-0.172
12,CN[C@@H]1[C@H](O)[C@H](NC)[C@H]2O[C@@]3(O)C(=O)C[C@@H](C)O[C@H]3O[C@@H]2[C@H]1O [Spectinomycin dihydrochloride],0.186
13,COc1ccc2c(C)cc(=O)oc2c1 [7-Methoxy-4-methylcoumarin],-0.298
14,CC(C)=CCC[C@](C)(O[C@@H]1O[C@H](CO)[C@@H](O)[C@H](O)[C@H]1O)[C@H]1CC[C@]2(C)[C@@H]1[C@H](O)C[C@@H]1[C@@]3(C)CC[C@H](O)C(C)(C)[C@@H]3[C@@H](O[C@@H]3O[C@H](CO)[C@@H](O)[C@H](O)[C@H]3O[C@@H]3O[C@@H](C)[C@H](O)[C@@H](O)[C@H]3O)C[C@]12C [Ginsenoside Re],-0.0285
15,COc1c(O)cc2c(c1O)[C@@H]1O[C@H](CO)[C@@H](O)[C@H](O)[C@H]1OC2=O [Bengenin],0.0368
16,C=C[C@H]1CN2CC[C@H]1C[C@@H]2[C@@H](O)c1ccnc2ccc(OC)cc12 [Quinidine hydrochloride],-0.217
17,O[C@H]1[C@H]2c3cc4c(cc3CN3CCC(=C[C@@H]1O)[C@H]23)OCO4 [Lycorine chloride],0.931 (active)
18,CC1(C)CC[C@]2(C(=O)O)[C@H](O)C[C@]3(C)C(=CC[C@@H]4[C@@]5(C)CC[C@H](O)[C@@](C)(C=O)[C@@H]5CC[C@]43C)[C@@H]2C1 [Quillaic Acid],0.0942
19,N[C@@H](CCC(=O)N[C@@H](CS)C(=O)NCC(=O)O)C(=O)O [Glutathione],-0.00752

row,Structure (SMILES),inhibition of cell viability
1,Cn1cnc2c1c(=O)[nH]c(=O)n2C [Theobromine],0.0986
2,N[C@H]1C(O)O[C@H](CO)[C@@H](O)[C@@H]1O (stereo partly drawn) [Glucosamine sulfate],0.381
3,O=C1c2cccc(O)c2C(=O)c2c(O)cc(CO)cc21 [Aloe-emodin],0.373
4,C=C1C(=O)O[C@@H]2/C=C(\C)CC/C=C(\C)CC[C@@H]12 [Costunolide],0.333
5,CC(=O)c1c(O)cc(O)cc1O [Phloracetophenone],0.00993
6,C=C1CC23CCC4C(C)(C(=O)OC5OC(CO)C(O)C(O)C5O)CCCC4(C)C2CCC1(OC1OC(CO)C(O)C(OC2OC(CO)C(O)C(O)C2O)C1OC1OC(C)C(O)C(O)C1O)C3 (stereo not drawn) [Dulcoside B],0.0729
7,COc1cc(C[C@H]2C(=O)OC[C@@H]2Cc2ccc(OC)c(OC)c2)ccc1O [Arctigenin],0.431
8,NCCc1c[nH]cn1 [Histamine],0.233
9,C=C1CC[C@@H]2[C@](C)(CO)[C@H](O)CC[C@@]2(C)[C@@H]1C/C=C1/C(=O)OC[C@H]1O [Andrographolide],0.853 (active)
10,Cn1c(=O)c2c(ncn2C)n(C)c1=O [Caffeine],0.0548
11,O=C(O)/C=C/c1ccc(O)cc1 [p-Coumaric acid],0.0191
12,COC(=O)Nc1nc2cc(C(=O)c3cccs3)ccc2[nH]1 [Nocodazole],0.75 (active)
13,O=c1[nH]cnc2nc[nH]c12 [6-Hydroxypurine],-0.00202
14,CNC[C@@H](O)c1ccc(O)c(O)c1 [L-Adrenaline],0.0228
15,NC(=O)CCC(N)C(=O)O (racemic) [DL-Glutamine],-0.221
16,CC(=O)O[C@]1(C(C)=O)CC[C@H]2[C@@H]3C[C@H](C)C4=CC(=O)CC[C@]4(C)[C@H]3CC[C@@]21C [Farlutin],0.01
17,CC(C)=CCC/C(C)=C/C=O [Citral],0.192
18,COc1ccc2[nH]cc(CCNC(C)=O)c2c1 [Melatonine],0.177
19,O=C(O[C@@H]1Cc2c(O)cc(O)cc2O[C@@H]1c1ccc(O)c(O)c1)c1cc(O)c(O)c(O)c1 [(-)-Epicatechin gallate],0.121
